Measured values: PubChem BioAssay (NCI)
This is part of a sample that, as a whole, favours compounds with a hit. Of some 83,000 tested, about 20% had one in any assay.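 How to read the values: 0–100, growth inhibition (40 = 60% inhibited); 0, no net growth; -100 to 0, cell death (-40 = 40% of starting cells died; -100 = all dead).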 Calls of active or inactive are those of the source. The calls were made as follows: active = growth percent below 10; inactive = the rest.

Tests used:
Experiment in all cases: NCI-60 one-dose screen, 48 h (100 = growth as untreated, 0 = no growth, -100 = all killed)
DU-145 prostate = settings: 10 µM unless noted
K-562 leukemia = settings: 10 µM unless noted
MALME-3M melanoma = settings: 10 µM unless noted
MDA-MB-231 breast = settings: 10 µM unless noted
RXF 393 renal = settings: 10 µM unless noted
SF-268 CNS = settings: 10 µM unless noted
SF-295 CNS = settings: 10 µM unless noted
SF-539 CNS = settings: 10 µM unless noted
UACC-257 melanoma = settings: 10 µM
M14 melanoma = settings: 10 µM unless noted
HCT-15 colon = settings: 10 µM unless noted
HT29 colon = settings: 10 µM unless noted
SNB-75 CNS = settings: 10 µM unless noted
SNB-19 CNS = settings: 10 µM unless noted
U251 CNS = settings: 10 µM unless noted
PC-3 prostate = settings: 10 µM unless noted
SK-MEL-5 melanoma = settings: 10 µM unless noted
UACC-62 melanoma = settings: 10 µM unless noted
LOX IMVI melanoma = settings: 10 µM unless noted
SK-MEL-28 melanoma = settings: 10 µM unless noted

Measured: growth

CC(C)CCN(CCCNc1c2c(nc3ccccc13)CCCC2)CCC(C)C
inactive: DU-145 prostate 86.3% | K-562 leukemia 31.4% | MALME-3M melanoma 84.9% | MDA-MB-231 breast 24.5% | RXF 393 renal 81.9% | SF-268 CNS 89.4% | SF-295 CNS 80.1% | SF-539 CNS 88.2% | UACC-257 melanoma 94.5% | M14 melanoma 35.9% | HCT-15 colon 72.9% | HT29 colon 46.3% | SNB-75 CNS 76.8% | SNB-19 CNS 87.2% | U251 CNS 65.1% | PC-3 prostate 73.6% | SK-MEL-5 melanoma 83.1% | UACC-62 melanoma 97.2% | LOX IMVI melanoma 76.4% | SK-MEL-28 melanoma 86.2%

C=C1C(=O)O[C@H]2[C@H](O)[C@@H](C)CCC/C(C)=C/CC[C@@]3(C)O[C@@H]3C[C@@H]12
inactive: DU-145 prostate 99.4% | K-562 leukemia 79.2% | MALME-3M melanoma 72% | MDA-MB-231 breast 77.9% | RXF 393 renal 53.1% | SF-268 CNS 96.1% | SF-295 CNS 89.4% | SF-539 CNS 84.2% | UACC-257 melanoma 56.9% | M14 melanoma 92.8% | HCT-15 colon 96.3% | HT29 colon 99.6% | SNB-75 CNS 75.7% | SNB-19 CNS 88% | U251 CNS 97.3% | PC-3 prostate 46.5% | SK-MEL-5 melanoma 91.5% | UACC-62 melanoma 89% | LOX IMVI melanoma 92% | SK-MEL-28 melanoma 95.1%

COc1ccc(C(=O)/C=C/c2ccc(/C=C/c3cc(OC)c(OC)c(OC)c3)cc2)cc1
inactive: DU-145 prostate 68.4% | K-562 leukemia 14.4% | MALME-3M melanoma 66.8% | MDA-MB-231 breast 76.8% | RXF 393 renal 71.3% | SF-268 CNS 66.2% | SF-295 CNS 57.9% | SF-539 CNS 86.3% | UACC-257 melanoma 72.5% | M14 melanoma 67% | HCT-15 colon 33.6% | HT29 colon 36.2% | SNB-75 CNS 59.8% | SNB-19 CNS 74.4% | U251 CNS 36.3% | PC-3 prostate 52.2% | SK-MEL-5 melanoma 62% | UACC-62 melanoma 53.7% | LOX IMVI melanoma 24.7% | SK-MEL-28 melanoma 84.7%

CCC1CCc2nc3sc(C(=O)Nc4cccc(C)c4)c(N)c3cc2C1 (stereo not given)
inactive: DU-145 prostate 78.3% | K-562 leukemia 35.8% | MALME-3M melanoma 47.4% | MDA-MB-231 breast 79.8% | RXF 393 renal 83.9% | SF-268 CNS 77.6% | SF-295 CNS 70.4% | SF-539 CNS 73.1% | UACC-257 melanoma 56.3% | M14 melanoma 55.1% | HCT-15 colon 43.7% | HT29 colon 47.6% | SNB-75 CNS 71.2% | SNB-19 CNS 86% | U251 CNS 66.6% | PC-3 prostate 66.7% | SK-MEL-5 melanoma 54.5% | UACC-62 melanoma 49.2% | LOX IMVI melanoma 72.7% | SK-MEL-28 melanoma 69.7%

COc1ccc(-c2nc3sccn3c2-c2ccnc(NCCCNS(=O)(=O)c3ccc4ccccc4c3)n2)cc1
inactive: DU-145 prostate 62.1% | K-562 leukemia 34.6% | MALME-3M melanoma 80.8% | MDA-MB-231 breast 53.7% | RXF 393 renal 76.9% | SF-268 CNS 63.5% | SF-295 CNS 61% | SF-539 CNS 71.7% | UACC-257 melanoma 82.8% | M14 melanoma 56.5% | HCT-15 colon 44.9% | HT29 colon 44.1% | SNB-75 CNS 85.5% | SNB-19 CNS 86.1% | U251 CNS 67.3% | PC-3 prostate 66.8% | SK-MEL-5 melanoma 42.3% | UACC-62 melanoma 54.5% | LOX IMVI melanoma 53.9% | SK-MEL-28 melanoma 80%

COc1cccc(/C=C2\SC(N3CCN(c4ccccn4)CC3)=NC2=O)c1
inactive: DU-145 prostate 101% | K-562 leukemia 82.2% | MALME-3M melanoma 96.8% | MDA-MB-231 breast 99.2% | RXF 393 renal 113% | SF-268 CNS 102% | SF-295 CNS 98.6% | SF-539 CNS 110% | UACC-257 melanoma 101% | M14 melanoma 103% | HCT-15 colon 105% | HT29 colon 84.7% | SNB-75 CNS 102% | SNB-19 CNS 99.4% | U251 CNS 105% | PC-3 prostate 88.9% | SK-MEL-5 melanoma 97.1% | UACC-62 melanoma 95.9% | LOX IMVI melanoma 94.7% | SK-MEL-28 melanoma 110%

COC(=O)c1cc(-c2cccs2)c(C#N)c(N)c1C#N
inactive: DU-145 prostate 109% | K-562 leukemia 104% | MALME-3M melanoma 116% | MDA-MB-231 breast 94.3% | RXF 393 renal 108% | SF-268 CNS 99.5% | SF-295 CNS 103% | SF-539 CNS 101% | UACC-257 melanoma 100% | M14 melanoma 110% | HCT-15 colon 101% | HT29 colon 106% | SNB-75 CNS 83.4% | SNB-19 CNS 97.1% | U251 CNS 95.5% | PC-3 prostate 95.5% | SK-MEL-5 melanoma 102% | UACC-62 melanoma 99.3% | LOX IMVI melanoma 99% | SK-MEL-28 melanoma 114%

O=C(Nc1ccc(Cl)cc1)c1cc(-c2ccc(F)cc2)c2sc(=O)[nH]c2n1
inactive: DU-145 prostate 24.2% | K-562 leukemia 10.6% | SF-268 CNS 23.6% | M14 melanoma 13.9% | HCT-15 colon 13.1% | HT29 colon 16.9% | SNB-19 CNS 19.3% | PC-3 prostate 10.3% | UACC-62 melanoma 26.9% | SK-MEL-28 melanoma 25.4%
active: MALME-3M melanoma 4.01% | MDA-MB-231 breast 5.74% | RXF 393 renal 5.27% | SF-295 CNS 9.57% | SF-539 CNS -4.01% | UACC-257 melanoma -8.82% | SNB-75 CNS -5.08% | U251 CNS 9.42% | SK-MEL-5 melanoma -86.1% | LOX IMVI melanoma 8.5%

COc1cc(NC(=O)c2cc3ccccc3nc2Nc2ccc(F)cc2)cc(OC)c1OC
inactive: DU-145 prostate 69.8% | K-562 leukemia 37.3% | MALME-3M melanoma 66.7% | MDA-MB-231 breast 51.2% | RXF 393 renal 50.6% | SF-268 CNS 50.9% | SF-295 CNS 39.5% | SF-539 CNS 40.5% | UACC-257 melanoma 27.6% | M14 melanoma 30.2% | HCT-15 colon 31.8% | HT29 colon 69.3% | SNB-75 CNS 60.7% | SNB-19 CNS 61.1% | U251 CNS 35.3% | PC-3 prostate 13.2% | UACC-62 melanoma 37.5% | LOX IMVI melanoma 32.6% | SK-MEL-28 melanoma 54.2%
active: SK-MEL-5 melanoma -13.8%

c1ccc([P+](CCC[P+](c2ccccc2)(c2ccccc2)c2ccccc2)(c2ccccc2)c2ccccc2)cc1
inactive: DU-145 prostate 86.7% | K-562 leukemia 23.2% | MALME-3M melanoma 65.6% | MDA-MB-231 breast 93.7% | RXF 393 renal 104% | SF-268 CNS 69.2% | SF-295 CNS 73.4% | SF-539 CNS 88% | UACC-257 melanoma 37% | M14 melanoma 80.9% | HCT-15 colon 101% | HT29 colon 66.9% | SNB-75 CNS 54% | SNB-19 CNS 64.4% | U251 CNS 40% | PC-3 prostate 38% | SK-MEL-5 melanoma 75.1% | UACC-62 melanoma 62.5% | LOX IMVI melanoma 86.6% | SK-MEL-28 melanoma 75.1%

COc1cccc(C2CC(=O)Nc3c2c(C)nn3-c2nc3ccccc3[nH]2)c1OC (stereo not given)
active: SF-295 CNS 7.64%
inactive: DU-145 prostate 76.5% | K-562 leukemia 40.9% | MALME-3M melanoma 52.3% | MDA-MB-231 breast 82.1% | RXF 393 renal 64.2% | SF-268 CNS 76.4% | SF-539 CNS 99.7% | UACC-257 melanoma 79.1% | M14 melanoma 65.4% | HCT-15 colon 59.4% | HT29 colon 86.6% | SNB-75 CNS 74.8% | SNB-19 CNS 87.1% | U251 CNS 63.6% | PC-3 prostate 62.8% | SK-MEL-5 melanoma 60.1% | UACC-62 melanoma 51.3% | LOX IMVI melanoma 54.2% | SK-MEL-28 melanoma 79.5%

Cc1ccc(Nc2ncnc3c2sc2ncccc23)cc1
inactive: DU-145 prostate 108% | K-562 leukemia 53.8% | MALME-3M melanoma 107% | MDA-MB-231 breast 103% | RXF 393 renal 88.2% | SF-268 CNS 97.6% | SF-295 CNS 110% | SF-539 CNS 100% | UACC-257 melanoma 99.5% | M14 melanoma 101% | HCT-15 colon 99.2% | HT29 colon 114% | SNB-75 CNS 82.8% | SNB-19 CNS 103% | U251 CNS 101% | PC-3 prostate 103% | SK-MEL-5 melanoma 97% | UACC-62 melanoma 103% | LOX IMVI melanoma 100% | SK-MEL-28 melanoma 104%

COc1cc(NCCCN=C(N)NC(N)=NC(C)C)c2ncccc2c1
active: MALME-3M melanoma -24.2%
inactive: DU-145 prostate 106% | K-562 leukemia 44.6% | MDA-MB-231 breast 64.9% | RXF 393 renal 94.8% | SF-268 CNS 44.1% | SF-295 CNS 87.5% | SF-539 CNS 21.7% | UACC-257 melanoma 45.1% | M14 melanoma 65.3% | HCT-15 colon 89.8% | HT29 colon 58.9% | SNB-75 CNS 75.3% | SNB-19 CNS 77.7% | U251 CNS 70.8% | PC-3 prostate 45% | SK-MEL-5 melanoma 27% | UACC-62 melanoma 90.1% | LOX IMVI melanoma 80.8% | SK-MEL-28 melanoma 84.4%

COc1ccc(C(=O)/C=C/c2cc(C(=O)c3cc(OC)c(OC)c(OC)c3)ccc2OC)cc1
inactive: DU-145 prostate 79.3% | K-562 leukemia 12.8% | MALME-3M melanoma 77.9% | MDA-MB-231 breast 51.8% | RXF 393 renal 73% | SF-268 CNS 59.2% | SF-295 CNS 98.1% | SF-539 CNS 55% | UACC-257 melanoma 68% | M14 melanoma 64.7% | HCT-15 colon 29.2% | HT29 colon 27.7% | SNB-75 CNS 66.7% | SNB-19 CNS 53.6% | U251 CNS 52.4% | PC-3 prostate 44.5% | SK-MEL-5 melanoma 54.4% | UACC-62 melanoma 33.1% | LOX IMVI melanoma 27.4% | SK-MEL-28 melanoma 35.1%

CCNC(=O)C1CCCN1C(=O)C(CCCN=C(N)N)NC(=O)C(CC(C)C)NC(=O)C(CC(C)C)NC(=O)C(Cc1ccc(O)cc1)NC(=O)C(CO)NC(=O)C(Cc1c[nH]c2ccccc12)NC(=O)C(Cc1cnc[nH]1)NC(=O)C1CCC(=O)N1 (stereo not given)
inactive: DU-145 prostate 135% | K-562 leukemia 73.5% | MALME-3M melanoma 122% | MDA-MB-231 breast 112% | RXF 393 renal 28.4% | SF-268 CNS 100% | SF-295 CNS 122% | SF-539 CNS 96.1% | UACC-257 melanoma 83.8% | M14 melanoma 102% | HCT-15 colon 102% | HT29 colon 97.4% | SNB-75 CNS 90.3% | SNB-19 CNS 102% | U251 CNS 94.8% | PC-3 prostate 81.8% | SK-MEL-5 melanoma 95% | UACC-62 melanoma 110% | LOX IMVI melanoma 95.1% | SK-MEL-28 melanoma 168%
